Results filed as inconclusive are left out. The source made the active and inactive calls. Unless noted, calls follow the shape of the dose curve; as a rule, active = well fitted curve in the direction sought with a large enough effect; inconclusive = small, poorly fitted or top-dose-only effect, or another doubt; inactive = no such curve, though single readings can be large; an effect the other way counts as inactive or inconclusive.

Assay [1] in a line: P-glycoprotein substrates identified in KB-3-1 adenocarcinoma cell line, qHTS therapeutic library screen (AID 1346986). Also: nearly all actives have a fitted effect of over 60% in size.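 Also: potency is read from the fitted curve at half-maximal effect; potency is for cytotoxicity meaning loss of cell viability.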 A digest of the protocol:
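72 h cell-killing screen, 500 cells/well, CellTiter-Glo luminescence. Paired lines KB-3-1/KB-8-5-11; P-gp dependence checked by tariquidar co-treatment and HEK-293 MDR-19 versus empty-vector cells.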

Assay [2] is described as follows: P-glycoprotein substrates identified in KB-8-5-11 adenocarcinoma cell line, qHTS therapeutic library screen (AID 1346987). Also: nearly all actives have a fitted effect of over 65% in size. Also: potency is read from the fitted curve at half-maximal effect. Put shortly: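 Luminescence from CellTiter-Glo, read 5 min after addition, quantified survival of KB-8-5-11 (P-gp-overexpressing) cells exposed to compounds for 72 h. AC50 was derived from concentration-response curves.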
A general note: qHTS replaces the single test concentration by a dilution series.

Assay [3] is described as follows: Primary qHTS for inhibitors of nuclear receptor binding SET domain protein 2 (NSD2) in an isogenic RCH-ACV NSD2 p.E1099K mutant (9B) (AID 1645876). Also: potency is read from the fitted curve at half-maximal effect; nearly all actives have a fitted effect of over 70% in size.
Assay [4] can be described thus: Primary qHTS for inhibitors of nuclear receptor binding SET domain protein 2 (NSD2) in an RCH-ACV wild type WT cells (2C) (AID 1645877). Also: nearly all actives have a fitted effect of over 70% in size. Also: potency is read from the fitted curve at half-maximal effect.
Assay [5] can be described thus: Confirmatory qHTS for VERO E6 Cytotoxicity Assay: Counterscreen for SARS-CoV-2 CPE Assay (AID 1508605; calls by dose curve; also: % is scaled to controls: 0 for no effect and ±100 for the full control effect; nearly all actives have a fitted effect of over 60% in size).
Assay [6] can be described thus: Confirmatory qHTS for activators (rescue) of SARS-CoV-2 Cytopathic Effect (CPE) (AID 1508606; calls by dose curve; also: potency is read from the fitted curve at half-maximal effect; nearly all actives have a fitted effect of over 70% in size).
Assay [7] deals with Glutathione peroxidase 1 (Homo sapiens) (UniProt P07203). The assay is described as follows: Primary qHTS Assay for Inhibitors of Recombinant Selenoprotein Glutathione Peroxidase 1 (GPX1) (AID 1845191). Also: nearly all actives have a fitted effect of over 65% in size. A digest of the protocol: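 GPX1 10 nM, GR 100 nM, GSH 1 mM, NADPH 0.5 mM, CHP 0.5 mM (final). 30-min cpd preincubation, RT. Ex340/Em450 read t=0, t=15 min.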
Sequence of Glutathione peroxidase 1 (Homo sapiens) (P07203 whole entry, looked up): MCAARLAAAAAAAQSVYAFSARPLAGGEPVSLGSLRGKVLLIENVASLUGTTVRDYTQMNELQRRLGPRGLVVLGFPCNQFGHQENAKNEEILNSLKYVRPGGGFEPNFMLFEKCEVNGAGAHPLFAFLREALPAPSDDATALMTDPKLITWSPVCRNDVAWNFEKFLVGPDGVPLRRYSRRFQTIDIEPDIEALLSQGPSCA
Assay [8] in a line: qHTS for Inhibitors of the Functional Ribonucleoprotein Complex (vRNP) of Lassa (LASV) Arenavirus: LASV Primary Screen - GLuc reporter signal (AID 1347082; calls by dose curve; tested in HEK293 reporter line; also: nearly all actives have a fitted effect of over 60% in size; also: potency is read from the fitted curve at half-maximal effect).
Assay [9] is described as follows: Cytotoxicity counterscreen for inhibitors of SARS-CoV-2 cell entry (AID 1645845; calls by dose curve; also: potency is read from the fitted curve at half-maximal effect; nearly all actives have a fitted effect of over 50% in size). A digest of the protocol:
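After a 15 min room-temperature ATPLite 1step step, luminescence reflected ATP remaining in HEK293-ACE2 cells exposed to compound for 1 h plus 48 h at 37 C, with percent activity set by cell and no-cell controls.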
On the technique in general: The purpose of a counterscreen is to sort out artefacts and off-target activity.

Assay [10] deals with Phospholipid hydroperoxide glutathione peroxidase GPX4 (Homo sapiens) (UniProt P36969). In words: Primary qHTS Assay for Inhibitors of Recombinant Selenoprotein Glutathione Peroxidase 4 (GPX4) (AID 1845192). Also: % is scaled to controls: 0 for no effect and ±100 for the full control effect; nearly all actives have a fitted effect of over 65% in size. A digest of the protocol: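 qHTS, GR-coupled: GPX4 200 nM + cpd 30 min RT → GSH 1 mM, NADPH 0.5 mM, GR 100 nM → CHP 0.5 mM start; fluor 340/450 at t0 and t15 min; no-enzyme wells as control.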
Sequence of Phospholipid hydroperoxide glutathione peroxidase GPX4 (Homo sapiens) (P36969 whole entry, looked up): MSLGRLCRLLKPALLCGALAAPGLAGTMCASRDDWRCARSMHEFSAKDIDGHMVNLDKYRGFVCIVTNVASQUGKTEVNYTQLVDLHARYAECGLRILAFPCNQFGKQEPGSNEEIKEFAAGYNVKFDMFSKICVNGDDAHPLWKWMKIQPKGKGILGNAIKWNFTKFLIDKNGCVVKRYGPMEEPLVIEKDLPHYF

Assay [11] can be described thus: qHTS drug screen for cell cycle checkpoint inhibitors in PARPi-resistant BRCA-mutant ovarian cancer cell lines. (AID 1963452; calls by dose curve). The settings on record: PEO1/OlaR viability, CellTiter-Glo luminescence, 96 h, stronger effect = lower value. Put shortly:
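PEO1, PEO4 and PEO1/OlaR ovarian cancer cells, 600 per well, exposed 96 h at 37C to a dilution series. Viability read by CellTiter-Glo luminescence, normalized to DMSO and empty wells; activity summarized as Z-AUC.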

The target in assay [12] is Luciferin 4-monooxygenase (Photinus pyralis) (UniProt P08659). In words: Biochemical firefly luciferase enzyme assay for NPC (AID 624030).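 Also: purified P. pyralis luciferase at 10 nM with luciferin and ATP substrate; 0% = DMSO and -100% = full luciferase inhibition by PTC124 control; nearly all actives have a fitted effect of over 70% in size.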 Put shortly:
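Counter-screen for direct inhibition of the luciferase enzyme by approved-drug library compounds, run at 10 nM enzyme in 50 mM Tris acetate (final). Luminescence was read within 5 min of enzyme-buffer addition and normalized to PTC124 versus DMSO (0%).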

Assay [13] can be described thus: qHTS Assay for Identifying Gametocytocidal Compounds (AID 743244).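 Also: % is scaled to controls: 0 for no effect and ±100 for the full control effect; actives lower the fluorescent signal which means gametocytes are killed.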 Particulars: P. falciparum 3D7 stage III-V gametocytes, alamarBlue, 72 h; max response: stronger effect = lower value. Put shortly:
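3D7 gametocytes, stages III–V, 20,000/well; cpd 72 h, 37 °C/5% CO2; + alamarBlue 24 h; fluor. Ex 525/Em 598.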

Assay [14] relates to astro. The assay is described as follows: Drug repurposing screens with cells derived from glioblastoma tumor samples (AID 1345199). Also: % is scaled to controls: 0 for no effect and ±100 for the full control effect; nearly all actives have a fitted effect of over 40% in size. Particulars: viability, ATP luminescence, 48 h; series mostly up to 45.9 µM. Put shortly:
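Primary testing used CD133+ neurospheres from four GBM patients, seven concentrations, 48 h exposure and ATP-based viability; confirmation added three slower-growing patient lines.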

Assay [15] concerns Zika virus NS2B-NS3 protease. The assay is described as follows: Primary screen GU AMC qHTS for Zika virus inhibitors (AID 1347154). Also: nearly all actives have a fitted effect of over 70% in size. Put shortly:
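Unlinked Zika NS2B hydrophilic domain/NS3 protease domain noncovalent complex (25 nM final) in 10 mM Tris-HCl pH 8.0, 0.01% Tween 20, with AMC peptide substrate. Fluorescence (ex 340, em 450 nm) change over 15 min, room temperature; percent inhibition fitted to 4-parameter Hill equation.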

A short description of assay [16]: Primary qHTS for small molecule stabilizers of the endoplasmic reticulum resident proteome: Secreted ER Calcium Modulated Protein (SERCaMP) assay (AID 1508630). Also: % is scaled to controls: 0 for no effect and ±100 for the full control effect. A digest of the protocol:
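The SH-SY5Y reporter protocol was run at 3 concentrations up to 38.3 uM (primary) or 11 concentrations (follow-up): 16 h compound, 100 nM thapsigargin for 4 h, then extracellular luciferase luminescence.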

Assay [17] is described as follows: qHTS for Inhibitors of the Functional Ribonucleoprotein Complex (vRNP) of Lassa (LASV) Arenavirus: Viability assay - alamar blue signal for LASV Primary Screen (AID 1347083; calls by dose curve; tested in HEK293 reporter line; also: nearly all actives have a fitted effect of over 80% in size; also: potency is read from the fitted curve at half-maximal effect).
The nature of assay [18]: qHTS for Inhibitors of the Functional Ribonucleoprotein Complex (vRNP) of Lymphocytic Choriomeningitis Arenaviruses (LCMV): Viability assay - alamar blue signal for LCMV Primary Screen (AID 1347085; calls by dose curve; tested in HEK293 reporter line; also: nearly all actives have a fitted effect of over 80% in size; also: potency is read from the fitted curve at half-maximal effect).
In assay [19] the target is Nucleoprotein (Lymphocytic choriomeningitis virus (strain Armstrong)) (UniProt P09992). The assay is described as follows: qHTS for Inhibitors of the Functional Ribonucleoprotein Complex (vRNP) of Lymphocytic Choriomeningitis Arenaviruses (LCMV): LCMV Primary Screen - GLuc reporter signal (AID 1347086; calls by dose curve).
Sequence of Nucleoprotein (Lymphocytic choriomeningitis virus (strain Armstrong)) (P09992 whole entry, looked up): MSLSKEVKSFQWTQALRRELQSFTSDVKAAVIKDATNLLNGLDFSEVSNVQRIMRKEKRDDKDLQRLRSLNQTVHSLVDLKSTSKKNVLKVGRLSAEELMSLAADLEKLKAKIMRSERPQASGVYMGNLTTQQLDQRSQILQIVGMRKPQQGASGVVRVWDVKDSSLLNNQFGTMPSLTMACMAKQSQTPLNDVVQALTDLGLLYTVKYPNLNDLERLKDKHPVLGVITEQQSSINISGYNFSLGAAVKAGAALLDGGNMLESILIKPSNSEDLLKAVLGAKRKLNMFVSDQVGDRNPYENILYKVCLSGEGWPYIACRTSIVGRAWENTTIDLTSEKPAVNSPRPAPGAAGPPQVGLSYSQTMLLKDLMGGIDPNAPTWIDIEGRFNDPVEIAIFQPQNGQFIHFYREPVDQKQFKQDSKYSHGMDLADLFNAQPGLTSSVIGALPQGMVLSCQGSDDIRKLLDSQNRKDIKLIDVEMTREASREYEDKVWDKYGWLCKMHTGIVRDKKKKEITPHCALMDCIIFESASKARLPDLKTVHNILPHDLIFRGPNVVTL

Sequence of Luciferin 4-monooxygenase (Photinus pyralis) (P08659 whole entry, looked up): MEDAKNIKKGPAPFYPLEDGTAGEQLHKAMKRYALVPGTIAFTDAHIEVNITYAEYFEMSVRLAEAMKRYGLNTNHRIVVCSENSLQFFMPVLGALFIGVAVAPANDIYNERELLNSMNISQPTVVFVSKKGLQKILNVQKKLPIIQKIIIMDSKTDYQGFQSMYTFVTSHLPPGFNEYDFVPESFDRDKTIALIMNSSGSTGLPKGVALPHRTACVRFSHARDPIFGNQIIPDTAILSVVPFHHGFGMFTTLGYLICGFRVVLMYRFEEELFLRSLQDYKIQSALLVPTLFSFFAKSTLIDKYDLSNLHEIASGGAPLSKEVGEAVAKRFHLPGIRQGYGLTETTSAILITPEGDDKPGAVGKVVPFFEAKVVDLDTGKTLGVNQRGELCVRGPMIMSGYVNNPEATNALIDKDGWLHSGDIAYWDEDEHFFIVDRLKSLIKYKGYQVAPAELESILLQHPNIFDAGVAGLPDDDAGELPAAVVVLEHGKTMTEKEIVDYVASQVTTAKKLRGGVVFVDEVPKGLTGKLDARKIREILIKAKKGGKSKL

For `CC(C)(O)/C=C/C(=O)[C@](C)(O)[C@H]1[C@H](O)C[C@@]2(C)[C@@H]3CC=C4[C@@H](C=C(O)C(=O)C4(C)C)[C@]3(C)C(=O)C[C@]12C`, the Potency in [1] is 0.0944 µM (active); in assay [2], 0.237 µM (active); in assay [3] it was 0.0422 µM (active); in assay [4], 0.0376 µM (active).
Consider `CC(=O)O[C@@H]1CC2C(C)(C)C(=O)C=C[C@]2(C)C2CC[C@]3(C)C(=CC(=O)O[C@H]3c3ccoc3)[C@@]21C` (stereo not given in full), for which the Potency is 14.6 µM (active) in [2] and 11.2 µM (active) in assay [6]. Also, the Potency entry in assay [5] and in [7] was “inactive” each time.
For `CC(C)OC(=O)CCCC=CC[C@@H]1[C@H](C=C[C@@H](O)COc2cccc(C(F)(F)F)c2)[C@H](O)C[C@@H]1O`, the Potency in assay [8] is 38.5 µM (active).
For the compound `O=C(NCCCNc1nc(Nc2ccc(N3CCOCC3)cc2)ncc1C1CC1)C1CCC1`, the Potency in assay [1] is 10.3 µM (active); in assay [9], 22.4 µM (active); in assay [3] it was 5.25 µM (active); in assay [4], 7.42 µM (active). The Potency entry in [7] and in assay [10] was “inactive” in each case. The Z-AUC in assay [11] is 0.0288 (inactive); in [11] (measured here: PEO1 parental Z-AUC), -0.267; in assay [11] (measured here: PEO4 Z-AUC), -0.524.
For the compound `Nc1ccn(CC(CO)OCP(=O)(O)O)c(=O)n1` (stereo not given), the Potency entry in assay [1], in assay [2] and in assay [4] was “inactive” in each case.
For the compound `C=C1C(C)C2C(Cc3ccccc3)NC(=O)C23C(OC(C)=O)C=CC(C)(O)CC(C)CC=CC3C1O` (stereo not given), in assay [8], the Potency result was “inactive”.
For `CC[C@@H](O)C(C[C@@H](C)N(C)C)(c1ccccc1)c1ccccc1`, the Potency result in assay [12] and in [14] was “inactive” throughout. Moreover, the max response in [13] is 5.08% (inactive).
For `O=C1NC(=O)c2c1c1c3ccccc3n3c1c1c2c2ccccc2n1C1CCC3O1`, the figures for the Potency in [2], in assay [3] and in assay [4] were 3.66 µM (active), 0.517 µM (active) and 0.731 µM (active), respectively. In addition, the Potency entry in assay [15], in assay [16] and in assay [7] was “inactive” throughout.
In the case of `CCC(=C(CC)c1ccc(O)cc1)c1ccc(O)cc1`, the Potency result in assay [8] was “inactive”. Moreover, the results for the Potency in assay [17] and in assay [18] were 0.0153 µM (active) and 0.0137 µM (active), respectively.
For the compound `CCC(=C(c1ccc(O)cc1)c1ccc(OCCNC)cc1)c1ccccc1`, the Potency in [8] was 3.43 µM (active); in [17], 3.43 µM (active); in assay [18], 13.7 µM (active).
As for `COc1cccc(-c2ccc(NC(=O)C3=C(C(=O)O)CCC3)c(F)c2)c1`, the Potency result in assay [8], in [17] and in assay [18] was “inactive” throughout.
`C=C(C)C(Cc1c(OC)ccc(C(=O)/C=C/c2ccc(O)cc2)c1O)OO` (stereo not given): the Potency result in [8], in assay [17] and in assay [18] was “inactive” each time.
With `CCCCCCC[C@@H](C/C=C/CCC(=O)N(C)C/C(=C/Cl)C/C(=C\C(=O)N1C[C@H](O)CC1=O)OC)OC`, the Potency entry in assay [8], in assay [17] and in assay [18] was “inactive” in each case.
For the compound `COc1c(C(=O)/C=C/c2ccccc2)ccc2c1C=CC(C)(C)O2`, the Potency entry in assay [8], in assay [17], in assay [18] and in assay [19] was “inactive” in each case.

The record behind these values is PubChem BioAssay (NCATS).
